This is an account of results in PMC7862700, “An all-to-all approach to the identification of sequence-specific readers for epigenetic DNA modifications on cytosine”.

Common to all, as to assay: DAPPL (digital affinity profiling via proximity ligation, sequencing); 10 mM Tris-HCl pH 7.5, 50 mM NaCl, 1 mM DTT, 4% glycerol, room temperature, 30 min; GST-TFs on glutathione beads, 16-mer random dsDNA library, 0.1% formaldehyde crosslink after washing; high values mean tight binding
Conditions in all cases: protein: recombinant; tags: N-terminal GST; dsDNA, one strand shown

The target of one test is T1, ELK4 (Homo sapiens, UniProt P28324-2 1-405).
T1 sequence: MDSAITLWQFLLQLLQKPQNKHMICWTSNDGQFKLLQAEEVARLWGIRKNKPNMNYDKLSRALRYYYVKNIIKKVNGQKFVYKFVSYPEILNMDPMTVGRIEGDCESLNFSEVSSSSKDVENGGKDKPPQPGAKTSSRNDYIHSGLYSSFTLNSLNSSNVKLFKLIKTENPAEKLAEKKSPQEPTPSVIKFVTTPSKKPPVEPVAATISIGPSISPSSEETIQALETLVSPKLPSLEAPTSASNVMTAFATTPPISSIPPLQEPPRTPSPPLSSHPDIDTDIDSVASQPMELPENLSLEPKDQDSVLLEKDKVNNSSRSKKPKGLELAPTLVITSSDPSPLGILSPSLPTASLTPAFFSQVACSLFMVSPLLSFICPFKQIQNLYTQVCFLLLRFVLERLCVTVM
A digest of the protocol: (§1)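 Binding signal is each hexamer's read frequency for a factor divided by its frequency in the tag-only sample. The factors were GST-fused human transcription factors from yeast, captured on glutathione beads, DNA-barcoded and pooled with that sample. Pools were incubated with 200 nmole of a random double-stranded 16-mer DNA library in Tris/NaCl/DTT/glycerol buffer at room temperature for 30 min, then washed, crosslinked with 0.1% formaldehyde, proximity-ligated with BsaI/T4 ligase (1 h, 37 °C), PCR-amplified and sequenced on an Illumina NextSeq500.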

A further test has as its target T2, ELK1 (Homo sapiens, UniProt P19419 1-428).
T2 sequence: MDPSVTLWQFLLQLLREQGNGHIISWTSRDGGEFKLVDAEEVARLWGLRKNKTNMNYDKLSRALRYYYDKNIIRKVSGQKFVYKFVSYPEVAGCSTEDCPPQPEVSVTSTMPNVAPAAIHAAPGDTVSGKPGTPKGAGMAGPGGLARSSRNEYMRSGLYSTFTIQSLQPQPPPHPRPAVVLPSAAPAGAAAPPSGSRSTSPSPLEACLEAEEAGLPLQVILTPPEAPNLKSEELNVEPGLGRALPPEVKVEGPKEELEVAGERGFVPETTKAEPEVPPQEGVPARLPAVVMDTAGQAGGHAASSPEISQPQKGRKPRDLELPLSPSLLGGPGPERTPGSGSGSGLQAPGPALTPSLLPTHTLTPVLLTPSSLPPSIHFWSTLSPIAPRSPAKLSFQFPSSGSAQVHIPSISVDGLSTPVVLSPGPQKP
A digest of the protocol:
as §1

The next test addresses T3, GABPA (Homo sapiens, UniProt Q06546 1-454).
T3 sequence: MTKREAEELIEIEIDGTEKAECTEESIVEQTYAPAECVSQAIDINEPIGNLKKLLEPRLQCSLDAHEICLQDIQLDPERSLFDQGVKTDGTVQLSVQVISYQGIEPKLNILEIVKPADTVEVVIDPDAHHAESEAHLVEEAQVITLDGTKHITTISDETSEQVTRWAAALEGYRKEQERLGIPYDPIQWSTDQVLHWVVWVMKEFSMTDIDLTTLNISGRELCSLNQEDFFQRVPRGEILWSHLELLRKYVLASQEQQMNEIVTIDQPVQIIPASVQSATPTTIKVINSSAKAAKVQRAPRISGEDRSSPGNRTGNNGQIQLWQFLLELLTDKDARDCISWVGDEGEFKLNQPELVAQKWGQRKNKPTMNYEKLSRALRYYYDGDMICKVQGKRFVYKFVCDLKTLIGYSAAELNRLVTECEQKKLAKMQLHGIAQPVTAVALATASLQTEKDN
The method, boiled down: as §1

The target of another test is T4, ERG (Homo sapiens, UniProt P11308 1-479).
T4 sequence: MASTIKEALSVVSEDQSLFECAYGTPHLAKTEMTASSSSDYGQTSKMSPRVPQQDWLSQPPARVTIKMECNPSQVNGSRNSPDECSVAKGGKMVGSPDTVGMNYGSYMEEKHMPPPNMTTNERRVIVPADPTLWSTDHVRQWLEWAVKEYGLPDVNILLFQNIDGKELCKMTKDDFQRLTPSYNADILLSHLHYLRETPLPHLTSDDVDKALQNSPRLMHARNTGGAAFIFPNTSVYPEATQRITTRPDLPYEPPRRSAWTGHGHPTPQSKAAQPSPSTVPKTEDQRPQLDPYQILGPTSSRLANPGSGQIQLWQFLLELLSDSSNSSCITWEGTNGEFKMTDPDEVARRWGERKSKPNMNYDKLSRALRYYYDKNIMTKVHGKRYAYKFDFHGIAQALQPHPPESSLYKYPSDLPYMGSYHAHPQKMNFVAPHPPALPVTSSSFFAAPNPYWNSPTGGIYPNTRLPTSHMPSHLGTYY
The method, boiled down: as §1

For another test, the target named is ELF1 (Homo sapiens, UniProt P32519 1-619). The method, boiled down:
as §1

The target in the next test is T5, EHF (Homo sapiens, UniProt Q9NZC4 1-300).
T5 sequence: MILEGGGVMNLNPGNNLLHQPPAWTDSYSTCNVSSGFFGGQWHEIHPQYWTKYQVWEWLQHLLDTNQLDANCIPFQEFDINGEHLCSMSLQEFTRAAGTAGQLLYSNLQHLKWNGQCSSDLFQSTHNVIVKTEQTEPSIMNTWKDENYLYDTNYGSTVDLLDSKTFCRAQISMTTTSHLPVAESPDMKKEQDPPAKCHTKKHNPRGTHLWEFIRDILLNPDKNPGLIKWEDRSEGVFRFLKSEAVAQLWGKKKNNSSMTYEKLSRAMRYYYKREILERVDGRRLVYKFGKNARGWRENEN
The method, boiled down: as §1

Another test deals with SPI1 (Homo sapiens, UniProt P17947 1-270). The method, boiled down:
as §1

The target of a further test is T6, ELK3 (Homo sapiens, UniProt P41970 1-407).
T6 sequence: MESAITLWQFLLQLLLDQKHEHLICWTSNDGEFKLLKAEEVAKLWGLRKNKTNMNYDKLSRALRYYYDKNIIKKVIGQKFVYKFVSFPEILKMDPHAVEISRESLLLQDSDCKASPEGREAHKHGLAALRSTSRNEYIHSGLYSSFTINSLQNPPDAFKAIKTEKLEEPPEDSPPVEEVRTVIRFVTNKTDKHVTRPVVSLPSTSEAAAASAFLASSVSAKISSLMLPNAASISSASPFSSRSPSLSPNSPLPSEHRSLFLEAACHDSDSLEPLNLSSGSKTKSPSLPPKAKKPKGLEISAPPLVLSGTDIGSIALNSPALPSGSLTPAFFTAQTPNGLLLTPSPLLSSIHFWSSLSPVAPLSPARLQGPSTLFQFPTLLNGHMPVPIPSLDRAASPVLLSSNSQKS
A digest of the protocol: as §1

In a further test the target is T7, FEV (Homo sapiens, UniProt Q99581 1-238).
T7 sequence: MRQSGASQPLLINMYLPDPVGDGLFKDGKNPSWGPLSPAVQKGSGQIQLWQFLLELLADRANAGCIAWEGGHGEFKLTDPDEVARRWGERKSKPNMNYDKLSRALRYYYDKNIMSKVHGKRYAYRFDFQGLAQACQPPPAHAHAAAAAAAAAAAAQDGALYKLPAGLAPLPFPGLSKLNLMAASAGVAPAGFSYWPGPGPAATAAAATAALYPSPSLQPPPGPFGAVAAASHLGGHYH
The method, boiled down: as §1

The target of the next test is ELF4 (Homo sapiens, UniProt Q99607 1-663). A digest of the protocol:
as §1

In the next test the target is ETV1 (Homo sapiens, UniProt P50549 1-477). The method, boiled down:
as §1

The target of a further test is T8, ERF (Homo sapiens, UniProt P50548 1-548).
T8 sequence: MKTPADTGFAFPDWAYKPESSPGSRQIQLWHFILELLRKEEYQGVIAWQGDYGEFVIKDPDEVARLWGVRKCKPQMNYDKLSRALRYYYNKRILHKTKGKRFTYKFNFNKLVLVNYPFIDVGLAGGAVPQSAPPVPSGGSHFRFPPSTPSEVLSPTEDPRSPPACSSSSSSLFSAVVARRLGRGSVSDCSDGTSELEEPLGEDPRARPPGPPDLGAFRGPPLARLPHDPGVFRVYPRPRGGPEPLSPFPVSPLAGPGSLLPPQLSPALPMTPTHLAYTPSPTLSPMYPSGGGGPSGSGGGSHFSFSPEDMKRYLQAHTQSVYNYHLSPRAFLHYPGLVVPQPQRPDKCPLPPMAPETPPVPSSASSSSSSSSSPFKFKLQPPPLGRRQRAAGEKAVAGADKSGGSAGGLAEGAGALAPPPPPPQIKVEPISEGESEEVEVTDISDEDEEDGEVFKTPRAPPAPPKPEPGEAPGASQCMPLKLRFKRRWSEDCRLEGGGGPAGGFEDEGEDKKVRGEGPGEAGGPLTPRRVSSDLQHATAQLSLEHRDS
The method, boiled down:
as §1

Another test addresses T9, ETS2 (Homo sapiens, UniProt P15036 1-469).
T9 sequence: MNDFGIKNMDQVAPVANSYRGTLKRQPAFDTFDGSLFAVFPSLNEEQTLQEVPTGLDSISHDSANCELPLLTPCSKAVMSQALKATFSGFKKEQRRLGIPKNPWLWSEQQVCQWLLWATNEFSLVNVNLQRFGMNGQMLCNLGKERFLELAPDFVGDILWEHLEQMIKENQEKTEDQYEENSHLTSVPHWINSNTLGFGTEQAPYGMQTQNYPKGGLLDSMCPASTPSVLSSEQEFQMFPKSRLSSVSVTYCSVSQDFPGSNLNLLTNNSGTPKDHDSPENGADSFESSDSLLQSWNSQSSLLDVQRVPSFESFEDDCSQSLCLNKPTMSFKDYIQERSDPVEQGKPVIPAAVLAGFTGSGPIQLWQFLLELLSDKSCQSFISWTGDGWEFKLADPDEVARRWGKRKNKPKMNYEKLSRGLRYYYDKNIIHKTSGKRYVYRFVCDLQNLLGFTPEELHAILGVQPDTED
A digest of the protocol: as §1

In another test the target is T10, ETV3 (Homo sapiens, UniProt P41162-2 1-143).
T10 sequence: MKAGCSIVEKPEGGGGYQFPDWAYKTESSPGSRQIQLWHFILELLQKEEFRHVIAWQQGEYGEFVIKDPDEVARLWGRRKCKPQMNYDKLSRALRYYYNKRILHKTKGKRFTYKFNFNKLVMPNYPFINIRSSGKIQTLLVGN
The method, boiled down: as §1

Sequence of ETV1 (P50549 whole entry): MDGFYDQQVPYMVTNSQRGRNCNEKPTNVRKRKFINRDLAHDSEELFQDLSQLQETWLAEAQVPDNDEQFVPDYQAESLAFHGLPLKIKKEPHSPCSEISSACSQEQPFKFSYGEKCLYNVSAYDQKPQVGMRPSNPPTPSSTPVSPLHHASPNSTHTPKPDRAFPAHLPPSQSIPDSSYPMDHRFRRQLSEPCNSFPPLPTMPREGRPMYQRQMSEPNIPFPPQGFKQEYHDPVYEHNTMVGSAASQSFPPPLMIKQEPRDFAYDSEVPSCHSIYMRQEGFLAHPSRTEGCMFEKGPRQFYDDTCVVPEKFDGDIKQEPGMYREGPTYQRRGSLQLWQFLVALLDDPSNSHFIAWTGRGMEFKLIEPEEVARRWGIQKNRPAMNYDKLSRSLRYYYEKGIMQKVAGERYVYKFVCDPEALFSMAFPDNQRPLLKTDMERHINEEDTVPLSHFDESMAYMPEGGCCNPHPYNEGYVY
Sequence of ELF4 (Q99607 whole entry): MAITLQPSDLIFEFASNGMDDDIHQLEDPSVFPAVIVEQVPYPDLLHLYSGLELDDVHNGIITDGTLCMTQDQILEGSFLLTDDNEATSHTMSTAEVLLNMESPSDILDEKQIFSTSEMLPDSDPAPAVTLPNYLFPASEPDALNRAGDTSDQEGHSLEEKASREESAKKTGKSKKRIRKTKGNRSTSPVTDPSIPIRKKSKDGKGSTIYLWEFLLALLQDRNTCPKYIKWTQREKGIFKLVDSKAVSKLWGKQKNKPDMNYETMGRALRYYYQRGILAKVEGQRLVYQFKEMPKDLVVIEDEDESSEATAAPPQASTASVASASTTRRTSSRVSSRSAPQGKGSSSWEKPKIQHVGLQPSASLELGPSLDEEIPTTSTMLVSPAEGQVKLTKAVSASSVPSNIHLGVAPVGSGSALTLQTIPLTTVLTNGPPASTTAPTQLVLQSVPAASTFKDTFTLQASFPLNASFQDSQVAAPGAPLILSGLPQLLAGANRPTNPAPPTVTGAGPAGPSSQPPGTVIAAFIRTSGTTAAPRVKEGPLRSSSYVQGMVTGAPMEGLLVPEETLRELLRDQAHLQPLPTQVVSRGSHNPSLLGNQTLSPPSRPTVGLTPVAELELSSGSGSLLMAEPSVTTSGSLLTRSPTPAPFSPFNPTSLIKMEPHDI
Sequence of ELF1 (P32519 whole entry): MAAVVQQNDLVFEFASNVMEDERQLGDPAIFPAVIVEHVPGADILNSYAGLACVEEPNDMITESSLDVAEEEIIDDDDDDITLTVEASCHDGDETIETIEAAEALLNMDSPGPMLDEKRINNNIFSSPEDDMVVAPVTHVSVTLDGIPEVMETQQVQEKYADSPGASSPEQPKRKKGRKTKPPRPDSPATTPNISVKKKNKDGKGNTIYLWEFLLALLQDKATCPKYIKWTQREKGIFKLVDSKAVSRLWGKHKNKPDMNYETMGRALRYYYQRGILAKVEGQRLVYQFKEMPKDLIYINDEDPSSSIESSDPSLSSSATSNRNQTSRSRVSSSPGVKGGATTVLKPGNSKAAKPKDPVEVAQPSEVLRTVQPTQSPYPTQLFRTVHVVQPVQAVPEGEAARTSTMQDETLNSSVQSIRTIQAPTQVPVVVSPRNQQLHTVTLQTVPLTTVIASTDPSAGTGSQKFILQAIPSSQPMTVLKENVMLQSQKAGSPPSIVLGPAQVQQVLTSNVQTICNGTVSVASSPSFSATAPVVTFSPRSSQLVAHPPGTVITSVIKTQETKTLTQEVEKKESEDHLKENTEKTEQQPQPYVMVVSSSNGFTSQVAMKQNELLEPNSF

For the sequence CTGTGT, the binding signal with ELK4 is 1.04 fold enrichment (6-mer frequency, TF over GST control).
In the case of CACCGC, the binding signal with ELK1 was 1.01 fold enrichment (6-mer frequency, TF over GST control); in the test with GABPA, 1.06 fold enrichment (6-mer frequency, TF over GST control); with ERG, 1.02 fold enrichment (6-mer frequency, TF over GST control); with ELF1 it was 1.04 fold enrichment (6-mer frequency, TF over GST control); with EHF, 1.08 fold enrichment (6-mer frequency, TF over GST control); in the test with SPI1, 1.01 fold enrichment (6-mer frequency, TF over GST control). The binding signal with ELK3 is 1.06 fold enrichment (6-mer frequency, TF over GST control); in the test with FEV, 1.04 fold enrichment (6-mer frequency, TF over GST control); in the test with ELF4 it was 1.06 fold enrichment (6-mer frequency, TF over GST control); with ELK4, 1 fold enrichment (6-mer frequency, TF over GST control); in the test with ETV1, 1 fold enrichment (6-mer frequency, TF over GST control); in the test with ERF, 1.07 fold enrichment (6-mer frequency, TF over GST control). Moreover, the binding signal was 1.05 fold enrichment (6-mer frequency, TF over GST control) with ETS2 and 1.04 fold enrichment (6-mer frequency, TF over GST control) with ETV3.
